Shown are actives, neighbours in structure and some others; about 9.9% of the full set was active somewhere.
IL-1B inflam inh: inflammasome signaling inhibition, IL-1 beta readout | THP-1 LPS/ATP IL-1B secretion, AlphaLISA, 16 h; active compounds read low | activity change, % at 57.5 µM | 360,000 compounds, 4.7% hits | AID 743279; in the data active = activity change below about -50%; inconclusive = mostly about -30% to -49%
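Secreted IL-1B measured by AlphaLISA bead assay after 16 h compound exposure of THP-1 cells; compounds (final up to 57.5 uM) added 1 h before LPS (250 ng/mL) and ATP (1.25 mM) stimulation; lower signal means less secretion.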
SW480 rerep: DNA re-replication induction in SW480 cells; SW480 DNA re-replication, Hoechst DNA content imaging, 48 h; Potency, µM (highest dose often 46.1 µM), usual class: activators; 340,000 compounds, 1.8% hits; AID 624297; note: nearly all actives have a fitted effect of over 55% in size
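Quantitative HTS format with DMSO vehicle controls; 48 hr drug incubation at 37 C, then 40 min Hoechst staining and scanning imager measurement at 405 nm excitation.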
MCF10A rerep: inducers of DNA re-replication in MCF 10A breast cells; MCF 10A DNA re-replication, Hoechst nuclear intensity, 48 h; Potency, µM (doses to about 46.1 µM), hits mostly activators; 350,000 compounds, 2.9% hits; AID 624296; note: nearly all actives have a fitted effect of over 50% in size
KB-V1 MDR tox: KB-V1 MDR subline cytotoxicity | KB-V1 MDR cells viability, CellTiter-Glo, 72 h | Potency, µM (titrated, usually from 46.1 µM), actives largely listed as cytotoxic | 400,000 compounds, 3.4% hits | AID 1347076; note: nearly all actives have a fitted effect of over 60% in size
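Following 72 h at 37 degrees C with compound, KB-V1 cell viability was read by CellTiter-Glo luminescence, medium being phenol-red-free DMEM plus 10% FBS; concentration-response parameters came from normalized, curve-fitted qHTS data.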
KB-3-1 tox: KB-3-1 parental cell cytotoxicity | KB-3-1 viability, CellTiter-Glo ATP luminescence, 72 h | Potency, µM (top dose mostly 46.1 µM), hits mostly cytotoxic | 400,000 compounds, 1.4% hits | AID 1347075; note: nearly all actives have a fitted effect of over 60% in size
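Luminescent ATP read-out (CellTiter-Glo) measures survival of drug-naive KB-3-1 cells after 72 h compound exposure at 37 °C. Titration series was screened from lowest to highest concentration, with DMSO vehicle plates as background controls.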
Hits are given with their value; – = inactive; ? = inconclusive; · = no result shown; ! = not confirmed by another sample; [ ] = another dose, or the depositor's remark. Unless noted, calls come from the whole dose curve; as a rule, active = well fitted curve in the direction sought with a large enough effect; inconclusive = small, poorly fitted or top-dose-only effect, or another doubt; inactive = no such curve, though single readings can be large; an effect the other way counts as inactive or inconclusive.

SMILES | IL-1B inflam inh | SW480 rerep | MCF10A rerep | KB-V1 MDR tox | KB-3-1 tox
c1cncc(CN2CCN(c3cc(-c4cnc5ccccc5c4)nc4ccnn34)CC2)c1 | – | · | · | – | –
O=C1C=C(c2ccc(CO)cc2)C[C@@H](c2ccc3c(c2)OCO3)C1 | ? | – | 0.58µM | – | –
O=C(CSc1ncnc2c1cnn2CCc1ccccc1)Nc1cccc(C(F)(F)F)c1 | – | – | ? | – | –
O=C(CCn1c(=O)c2cccn2c2cccnc21)NCc1cccc(Cl)c1 | – | – | – | ? | –
CCOC(=O)Cn1c(-c2cccnc2Cl)nc2cc(Cl)c(Cl)cc21 | – | – | – | 21µM | –
Cc1cc2[nH]c3c(c[n+](C)c4ccccc34)c2cc1C | -98.6 | ? | ? | – | ?
Cc1cccc2nc(-c3cccnc3)c(Nc3ccccc3)n12 | ? | – | – | 18.4µM | ?
O=C(NCc1cccc(F)c1)c1ccc2nc(N3CCCCC3)sc2c1 | · | · | · | ? | –
CN(C)CC(C)(C)CNS(=O)(=O)c1ccc(Cl)c(Cl)c1 | -54! | ? | ? | – | –
O=C(COc1ccc2c(c1)CCC2)N1CCN(c2cccc(C(F)(F)F)c2)CC1 | – | – | – | – | –
COc1cc(SC)ccc1C(=O)NCCOc1c(C)cc(C)cc1C | – | – | – | 20.6µM | ?
Cc1ccccc1S(=O)(=O)N(C)C[C@H]1OCc2cnnn2CCCC(=O)N([C@H](C)CO)C[C@H]1C | – | · | · | – | –
COc1ccc(/C=C2\CCc3ccccc3C2=O)cc1OC | – | ? | ? | 16µM | –
CCCCn1c(=N)n(CC(=O)c2ccc(Br)s2)c2ccccc21 | -97.9 | ? | ? | ? | –
CC(C)Nc1nc(Cl)nc(N(C#N)CN2C(=O)c3ccccc3C2=O)n1 | -99 | ? | 16µM | – | ?
COc1ccc(C(CNC(=O)c2cc(F)c(F)c(F)c2F)N2CCOCC2)cc1 (centres undefined) | -95 | – | – | – | –
Fc1ccc(-[n+]2nc(Nc3ccccc3)sc2-c2c(Cl)cccc2Cl)cc1 | -93.6 | –[9.22 µM] | ? | – | ?
CCOC(=O)c1c(C)nc2sc3c(=O)n(-c4ccc(OC)cc4)cnc3c2c1-c1ccc(OC)cc1 | – | – | – | – | –
COC(=O)c1cc(Cl)c(NC(=O)c2ccc(C(C)(C)C)cc2)cc1OC | – | – | 9.2µM | – | –
CCC(=O)OCCNc1cc(Sc2nc3ccccc3[nH]2)c2nonc2c1[N+](=O)[O-] | -100.9 | 10.3µM | 1.3µM | – | 23.1µM
O=C(O)/C=C/c1ccc(S(=O)(=O)NCc2ccco2)cc1 | – | – | – | ? | –
COc1ccc(CNC(=O)C[C@H]2C[C@H](C(=O)N3CCCCC3)[C@@]3(C)c4[nH]c5cc(CCC(=O)N(C)C)ccc5c4CCN3C2=O)cc1OC | – | ? | – | – | –
Cc1ccc(C)c(N2CCN(C(=O)c3ccc4nsnc4c3)CC2)c1 | ? | 21µM | ? | 8.2µM | 12µM
CCN1CCN(c2nc(SC)nc3sc4c(c23)CC(C)(C)OC4)CC1 | – | – | – | 8.2µM | –
Cc1cccc(C)c1NC(=O)CSc1nc(-c2ccco2)cc(C(F)(F)F)n1 | – | 21µM | – | – | –
SMILES | IL-1B inflam inh | SW480 rerep | MCF10A rerep | KB-V1 MDR tox | KB-3-1 tox
CN(C)P(=O)(Nc1cccc2ccccc12)Nc1cccc2ccccc12 | – | – | – | 12µM | –
CCCCC(OC(=O)CN1C(=O)COc2ccccc21)C(=O)NC1CCCCC1 (centres undefined) | – | – | – | – | –
Cc1ccc(Cc2c(C)nc3nc(SCC(=O)NCc4ccco4)nn3c2C)cc1 | – | ? | 6.5µM | 8.2µM | 4.6µM
Cc1cc(=O)[nH]c(SCc2cccc(Br)c2)n1 | – | – | – | ? | –
Cc1ccc(CCNC(=O)C2CCN(S(=O)(=O)c3ccc4c(c3)NC(=O)C(C)S4)CC2)cc1 (centres undefined) | -68 | – | – | – | ?
CC1CCCN(C(=O)Cn2nnc(-c3ccccc3F)n2)C1 (centres undefined) | – | ? | – | – | –
Cc1c(C(=O)NCCSCc2cccc(C(F)(F)F)c2)cnn1-c1ccc(Cl)cc1 | -57 | – | ? | – | –
CC(C)CC(COCc1cccc(C(F)(F)F)c1)N1CCN(C(=O)c2cccc(C(F)(F)F)c2)CCC1=O (centres undefined) | -67 | – | ? | ? | –
O=C(NC(=S)Nc1ccccc1[N+](=O)[O-])c1ccccc1Cl | · | – | – | ? | 13µM
CN1c2ccccc2C(C)(C)C12CC(c1ccc(S(=O)(=O)N3CCCCC3)cc1)=NO2 (centres undefined) | – | – | – | ? | –

High-throughput results (PubChem)
